Shown are actives, neighbours in structure and some others; about 7.5% of the full set was active somewhere.
Luc counter – counter-screen: inhibitors of Kinase-Glo firefly luciferase. Kinase-Glo luciferase, ATP luminescence, 8 min. Potency, µM (top dose mostly 38.3 µM), for inactives: at the highest dose activity change, negative = inhibition, actives largely listed as inhibitors. hit rate 0.28% among 200,000. AID 1379; also: % is scaled to controls: 0 for no effect and ±100 for the full control effect; nearly all actives have a fitted effect of over 60% in size
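Compounds were added to a substrate mix at pH 7.2 (50 mM imidazole, 10 uM ATP, within the enzyme's linear range), followed by Kinase-Glo detection reagent; luminescence was measured after 8 minutes at ambient temperature.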
Rab9 prom act – Rab9 promoter activation; Huh7 Rab9 promoter-luciferase reporter, luminescence, 24 h; Potency, µM (titrated, usually from 9.22 µM), for inactives: at the highest dose activation, negative = inhibition, actives largely listed as activators; hit rate 2.8% among 320,000; AID 485297; also: % of control where 0% means no effect; nearly all actives have a fitted effect of over 60% in size
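Luminescence read-out: Huh7 cells stably expressing Rab9-luciferase, treated 24 h with compound at 37 °C, then lysed with luciferase reagent for 10 min at ambient before reading.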
NPC1 prom act – activates the NPC1 promoter | AID 485313 | Huh7 NPC1 promoter luciferase reporter, 24 h | hit rate 2.4% among 320,000 | Potency, µM (top dose mostly 9.22 µM), inactives show at the highest dose activation, actives largely listed as activators; also: % of control where 0% means no effect; nearly all actives have a fitted effect of over 60% in size
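Luciferase expression driven by the NPC1 promoter was measured in stably transfected Huh7 cells after a 24 h compound incubation, using a luciferase reagent and a luminescence read.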
ELG1 genotoxic – genotoxicity induction in ELG1-luciferase HEK293T cells; AID 504466; Potency, µM (top dose mostly 46 µM), inactives show top-dose activity change, positive = activation, most hits filed as activators; hit rate 1.3% among 330,000; HEK293T ELG1-luciferase reporter, luminescence, 16 h; also: % of control where 0% means no effect; nearly all actives have a fitted effect of over 60% in size
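Step 1: seed 2,000 HEK293T ELG1-luciferase cells per well. Step 2: add compound or DMSO, incubate 16 hr at 37 °C. Step 3: ONE-Glo, 30 min at room temperature, read luminescence.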
FLuc modulator – counter-screen for miR-21 project: firefly luciferase inhibitors or activators. P08659. Potency, µM (titrated, usually from 57.5 µM), for inactives: at the top dose activity change, negative = inhibition, most hits filed as inhibitors. hit rate 6.9% among 360,000. purified FLuc, Km substrates, luminescence inhibition. AID 588342;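 also: plate controls were vehicle for no effect and reference inhibitor for full effect; nearly all actives have a fitted effect of over 55% in size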
Target sequence (P08659 whole entry, looked up): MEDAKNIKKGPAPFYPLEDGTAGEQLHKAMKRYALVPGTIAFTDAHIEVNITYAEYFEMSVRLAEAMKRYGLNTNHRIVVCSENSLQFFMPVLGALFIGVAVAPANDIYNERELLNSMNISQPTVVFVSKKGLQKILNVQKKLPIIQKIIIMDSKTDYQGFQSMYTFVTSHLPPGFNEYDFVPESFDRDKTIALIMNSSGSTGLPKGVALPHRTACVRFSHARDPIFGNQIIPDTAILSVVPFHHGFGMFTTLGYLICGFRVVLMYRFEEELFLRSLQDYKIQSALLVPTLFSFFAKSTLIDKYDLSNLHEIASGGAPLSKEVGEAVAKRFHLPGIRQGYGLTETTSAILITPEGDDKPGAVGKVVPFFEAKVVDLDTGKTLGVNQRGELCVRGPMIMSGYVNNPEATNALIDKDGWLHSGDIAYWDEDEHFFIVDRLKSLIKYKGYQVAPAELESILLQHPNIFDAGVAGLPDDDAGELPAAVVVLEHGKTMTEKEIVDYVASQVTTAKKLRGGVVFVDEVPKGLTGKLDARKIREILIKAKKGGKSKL
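Purified P. pyralis luciferase (10nM final) with 10uM D-luciferin and 10uM ATP (Km levels) in 50mM Tris acetate pH 7.5, 10mM Mg acetate, 0.01% Tween-20, 0.05% BSA; qHTS 6-point titration, ~60 µM downward; luminescence read.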
SMN2 splice enh – increases expression of the SMN2 splice variant | HEK293 SMN2-luciferase splicing reporter, luminescence, 30-36 h | Potency, µM (highest dose often 46.1 µM), for inactives: top-dose activity change, positive = activation, hits mostly activators | hit rate 2.8% among 210,000; also: % of control where 0% means no effect; nearly all actives have a fitted effect of over 55% in size
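HEK293 cells carry an SMN2 […]–luciferase reporter in which exon 7 inclusion puts luciferase in frame. Cells were plated 10-12 h before compound addition, then incubated 30-36 h at 37C. ONE-Glo luminescence was read; sodium butyrate at 4.5 mM final served as control.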
An asterisk follows results filed as active; ? = inconclusive; · = no result given; [ ] = remark or other dose. Calls follow the shape of the dose curve; as a rule, active = well fitted curve in the direction sought with a large enough effect; inconclusive = small, poorly fitted or top-dose-only effect, or another doubt; inactive = no such curve, though single readings can be large; an effect the other way counts as inactive or inconclusive. Potency is read from the fitted curve at half-maximal effect.

SMILES | Luc counter | Rab9 prom act | NPC1 prom act | ELG1 genotoxic | FLuc modulator | SMN2 splice enh
CCn1cc(C(=O)OCC(=O)c2ccccc2)c(=O)c2ccc(C)nc21 | -2.1% | -9.6% | -2.3% | -8.7% | -1.9% | -7.0%
CCn1c(SCC(=O)Nc2ccc(C)cc2)nnc1-c1ccc(O)cc1 | 1.5% | -1.7% | -2.9% | -0.1% | -15.6% | -20.7%
CC(C)=NOC(=O)c1ccc(-c2ccccc2)cc1 | 0.8% | -10.9% | 0.0% | 0.7% | 8.49µM* | ?
FC(F)(F)c1cc(Cl)c2nc(-c3ccccc3)cn2c1 | -14.9% | ? | ? | ? | 1.9µM* | 14.1µM*
N=C(c1ccc2ccccc2c1)c1ccccc1Cc1ccccc1 | -0.8%[7.66 µM] | · | · | · | · | -3.8%[9.22 µM]
COc1ccc(C(=O)Nc2nc3cc(OC)c(OC)cc3c(=O)[nH]2)cc1 | -0.7% | -1.9% | -2.1% | 0.8% | 0.8% | -29.9%
O=C(Nc1nc2cc3c(cc2s1)OCO3)C1CCCCC1 | · | 1.26µM* | 1.78µM* | ? | 4.78µM* | ·
CC(C)(C)C(=O)Nc1nnc(-c2ccccc2)c(-c2ccccc2)n1 | · | 0.3% | -0.9% | 1.0% | -0.6% | ·
O=S(=O)(/N=C(/Nc1nc2ccccc2s1)c1ccccc1)c1ccccc1 | · | ? | 8.9% | 20.5% | · | ·
O=C(NS(=O)(=O)Nc1ccccc1)C1=C(N2CCCC2)COC1=O | · | · | · | 1.0% | · | ·
CCOC(=O)c1sc2nc3c(cc2c1N)COC(C(C)C)C3 (stereo not given) | -5.8% | ? | 0.794µM* | 0.13µM* | 0.12µM* | -84.1%
CC1CCc2nc(NC(=O)c3ccc(N4C(=O)CCC4=O)cc3)sc2C1 (stereo not given) | · | 13.7% | 3.8% | -9.6% | 9.53µM* | ·
Fc1cc(Br)ccc1NC(=S)Nc1ccccc1 | 2.5% | ? | ? | 9.3% | 19µM* | 17.8µM*
COc1ccc(NC(=O)c2cc(-c3ccccc3Cl)on2)cc1 | · | ? | ? | 20.6% | 8.49µM* | ·
CN(CC(=O)NCc1ccccn1)S(=O)(=O)c1ccc2ccccc2c1 | -5.7% | -2.4% | -1.1% | 0.2% | 4.8% | ·
COc1ccc(/C=C/c2ccccc2)cc1[C@H]1[C@@H]2C=CCC[C@@]2(C)C(=O)N1Cc1ccccc1 | · | -0.2% | 0.1% | -1.0% | 13.5µM* | ·
Cc1ccc2oc3c(c(=O)c2c1)C(c1ccc(F)cc1)N(Cc1ccc2c(c1)OCO2)C3=O (stereo not given) | · | · | · | · | 0.3% | -4.0%
CN(C)/C=N/c1nc2ccc3c(c2s1)CCCC3 | 0.7% | 3.55µM* | 2.51µM* | ? | 6.01µM* | 14.1µM*
COC(=O)C1=C(C)NC(=O)C1(NC(=O)c1cc(OC)c(OC)c(OC)c1)C(F)(F)F (stereo not given) | · | · | · | · | -8.7% | 3.0%
CN(C)S(=O)(=O)c1cc(NC(=O)COC(=O)/C=C/c2ccco2)ccc1Cl | · | -1.6% | -1.0% | 4.0% | ? | ·
COc1ccc(NC(=S)Nc2ncccc2C)c(OC)c1 | -5.5% | ? | ? | 11.8% | 9.53µM* | ?
CCCCn1c(N)c(N(CCOC)C(=O)c2ccc(-n3c(C)ccc3C)cc2)c(=O)[nH]c1=O | · | 0.8% | -4.0% | 17.5% | 0.4% | ·
CCOc1ccccc1C(=O)Nc1cccc(-c2ccc(N3CCOCC3)nn2)c1 | · | 4.47µM* | ? | ? | 1.51µM* | ·
O=C(COc1ccccc1)Nc1ccccc1Cl | 1.6% | ? | ? | ? | 15.1µM* | -11.2%
CCOC(=O)c1scc(-c2ccc(C)cc2)c1S(=O)(=O)N1CCN(c2ccccc2F)CC1 | · | · | · | · | -9.6% | ·
CN(C)c1ccc(/C=C/c2ccncc2)cc1 | -2.6% | ? | ? | 16.4µM* | ? | ?
O=C(O)c1cccnc1SCc1cccc(Br)c1 | · | 1.3% | -6.3% | 2.3% | ? | ·
CCOc1ncccc1C(=O)Nc1cc2c(cc1Br)OCCO2 | · | · | · | 2.6% | · | ·
Cc1ccccc1OCc1nc(-c2ccc(Br)o2)no1 | -5.3% | 7.6% | 11.2% | ? | 16.9µM* | 10.7%
